The text below walks through data of PubChem BioAssay (NCATS).

Inconclusive results are not listed. Active and inactive are the calls of the source. Calls follow the shape of the dose curve; as a rule, active = well fitted inhibition curve with a large enough effect; inconclusive = small, poorly fitted or top-dose-only effect; inactive = no such curve, though single readings can be large or run the other way.

The nature of the experiment: Counterscreen for APE1 Inhibitors: Fluorescent Dye Displacement Validation Assay (AID 1707). The settings on record: fluorescent dye displacement from DNA; series mostly up to 57.1 µM. From the text:
In order to distinguish true inhibitors of DNA-processing enzymes from promiscuous DNA-binding compounds among screening assay hits, we developed a homogeneous and miniaturized assay based on fluorescent dye displacement test as originally described by Tse and Boger (Accounts of Chemical Research (2004) 37: 61-69). The assay is based on the strong enhancement of fluorescence when Thiazole Orange (ThO) binds to double-stranded DNA: conversely, in the presence of a DNA-binding compound, Thiazole Orange is displaced from the DNA and its fluorescence is reduced.
Buffer. 50 mM Tris-HCl (pH7.5) containing 50mM NaCl, 2 mM MgCl2, and 0.01% Tween-20.
Buffer containing 250 nM ThO in columns 3 and 4 as negative control (no dsDNA).
Reaction mixture: 250 nM ThO and 50 nM dsDNA at final concentration dispensed throughout the plate: in columns 1, 2, 5-48. Column 1 is neutral (100% activity).
5''TAMRA- TC ACC FTC GTA CGA CTC
3'' AG TGG GAG CAT GCT GAG
where F denotes tetrahydrofuran.
Control: Pintool transfer of control compound WB64 (W4761, Sigma-Aldrich) to column 2 of all assay plates as a two-fold 16-point dilution in duplicate (concentration range 5.75 uM - 0.175 nM).
Four uL of reaction mixtures were dispensed to 1536-well Greiner black solid bottom plates. Compounds (23 nL) were transferred […] in order to measure the endpoint fluorescence using 480 nm excitation and 540 nm emission fluorescence protocol.
`COc1ccccc1N1CCN(CCN2C(=O)CC3(CCCC3)CC2=O)CC1`: the molecule was classed as inactive.

Consider `Cn1cnc2c(NCc3ccccc3)nc(NCCO)nc21`, for which the outcome was inactive.

For the molecule `CN(C)c1cc2c(Nc3ccc4c(cnn4Cc4ccccc4)c3)ncnc2cn1`, the molecule was called inactive.

Regarding `C[C@]12CCC(=O)C=C1CC[C@@H]1[C@@H]2[C@@H](O)C[C@@]2(C)[C@H]1CC[C@]2(O)C(=O)COC(=O)CCC(=O)O`, the result was inactive.

Consider `O=C1NC(c2cccc([N+](=O)[O-])c2)=CCN1c1ccccc1O`, for which the result was inactive.

For `Brc1ccc([C@H]2CN3CCSC3=N2)cc1`, the molecule was classed as inactive.

Consider `NC(N)=NCCCCN=C(N)N`, for which the molecule was classed as inactive.

Consider `COc1cccc2c1[C@@H]1CN(CCCCn3c(=O)[nH]c4c(sc5ncc(-c6ccccc6)nc54)c3=O)C[C@@H]1CO2`, for which the outcome was inactive.

Regarding `CC(C)N(CCC(=O)c1ccc2ccccc2c1)Cc1ccccc1`, the result was inactive.

On to `C[N+](C)(C)CCO`, for which the molecule was called inactive.
